Bioassay records deposited in PubChem BioAssay by National Center for Advancing Translational Sciences (NCATS).
NPC1 prom act – activates the NPC1 promoter | Huh7 NPC1 promoter luciferase reporter, 24 h | 320,000 tested, 2.4% active | AID 485313 | Potency, µM (titrated, usually from 9.22 µM), for inactives: at the top dose activation, hits mostly activators; note: % of control where 0% means no effect; nearly all actives have a fitted effect of over 60% in size
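In 1536-well qHTS, Huh7 cells harboring an NPC1 promoter–luciferase construct received compound for 24 h; activation was quantified by luminescence following luciferase reagent addition.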
Rab9 promoter act – Rab9 promoter activation. Huh7 Rab9 promoter-luciferase reporter, luminescence, 24 h. Potency, µM (doses to about 9.22 µM), for inactives: top-dose activation, negative = inhibition, actives largely listed as activators. 320,000 tested, 2.8% active. AID 485297; note: % of control where 0% means no effect; nearly all actives have a fitted effect of over 60% in size
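Luminescence read-out: Huh7 cells stably expressing Rab9-luciferase, treated 24 h with compound at 37 °C, then lysed with luciferase reagent for 10 min at ambient before reading.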
ELG1 genotoxic – genotoxicity induction in ELG1-luciferase HEK293T cells. HEK293T ELG1-luciferase reporter, luminescence, 16 h. Potency, µM (doses to about 46 µM), for inactives: at the highest dose activity change, positive = activation, usual class: activators. 330,000 tested, 1.3% active; note: % of control where 0% means no effect; nearly all actives have a fitted effect of over 60% in size
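Genotoxicity was scored as increased ELG1-luciferase reporter signal, measured by ONE-Glo luminescence (30 min, room temperature). Compound or vehicle exposure of the HEK293T reporter cells lasted 16 hr at 37°C.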
FLuc counter – firefly luciferase modulation, counter-screen for miR-21 project. AID 588342. purified FLuc, Km substrates, luminescence inhibition. Potency, µM (titrated, usually from 57.5 µM), for the others: at the highest dose activity change, negative = inhibition, actives largely listed as inhibitors. P08659. 360,000 tested, 6.9% active;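 note: plate controls were vehicle for no effect and reference inhibitor for full effect; nearly all actives have a fitted effect of over 55% in size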
Target sequence (P08659 whole entry, looked up): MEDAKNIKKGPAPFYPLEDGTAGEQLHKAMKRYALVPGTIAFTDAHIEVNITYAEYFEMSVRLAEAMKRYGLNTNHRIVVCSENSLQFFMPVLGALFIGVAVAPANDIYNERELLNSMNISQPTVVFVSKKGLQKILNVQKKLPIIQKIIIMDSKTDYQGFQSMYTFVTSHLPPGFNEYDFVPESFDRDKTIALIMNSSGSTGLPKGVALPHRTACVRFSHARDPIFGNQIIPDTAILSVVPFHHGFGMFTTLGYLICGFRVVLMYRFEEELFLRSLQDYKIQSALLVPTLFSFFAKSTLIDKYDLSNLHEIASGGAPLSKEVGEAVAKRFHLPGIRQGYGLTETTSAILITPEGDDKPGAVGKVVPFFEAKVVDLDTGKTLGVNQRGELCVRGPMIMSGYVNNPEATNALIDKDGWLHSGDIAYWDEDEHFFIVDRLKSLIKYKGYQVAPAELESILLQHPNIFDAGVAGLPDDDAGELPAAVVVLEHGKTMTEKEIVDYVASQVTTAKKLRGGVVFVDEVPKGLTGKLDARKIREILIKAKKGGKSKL
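Purified P. pyralis luciferase, 10 nM final, with Km-level 10 uM D-luciferin and 10 uM ATP in 50 mM Tris acetate pH 7.5, 10 mM Mg acetate, 0.01% Tween-20, 0.05% BSA; 6-point qHTS titration about 60 µM downward; luminescence read.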
ELG1 DNA repair – inhibitors of ELG1-dependent DNA repair in HEK293T cells | HEK293T ELG1-luciferase reporter, luminescence, 16 h; DNA damage induced by 5-fluorouridine | Potency, µM (highest dose often 46.1 µM), inactives show at the highest dose activity change, negative = inhibition, hits mostly inhibitors | 330,000 tested, 2.3% active | AID 504467; note: % is set by controls: 0 for no effect and ±100 for the full control effect; nearly all actives have a fitted effect of over 55% in size
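Reporter activity after DNA damage by 5-fluorouridine is monitored. Compound-treated cells incubate 16 hr at 37 °C, then ONE-Glo is added for 30 min before luminescence reading.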
SMN2 splice enh – SMN2 splice variant enhancement | HEK293 SMN2-luciferase splicing reporter, luminescence, 30-36 h | Potency, µM (series often up to 46.1 µM), inactives show top-dose activity change, positive = activation, actives largely listed as activators | 210,000 tested, 2.8% active; note: % of control where 0% means no effect; nearly all actives have a fitted effect of over 55% in size
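HEK293 cells carry an SMN2 […]–luciferase reporter in which exon 7 inclusion puts luciferase in frame. Cells were plated 10-12 h before compound addition, then incubated 30-36 h at 37C. ONE-Glo luminescence was read; sodium butyrate at 4.5 mM final served as control.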
An asterisk follows results filed as active; ? = inconclusive; . = not tested or not shown; [ ] = remark or other dose. This is a sample that favours compounds with a hit; in the whole collection about 9.2% have one here. Calls come from the whole dose curve; as a rule, active = well fitted curve in the direction sought with a large enough effect; inconclusive = small, poorly fitted or top-dose-only effect, or another doubt; inactive = no such curve, though single readings can be large; an effect the other way counts as inactive or inconclusive. Potency is the fitted concentration of half-maximal effect.

SMILES	NPC1 prom act	Rab9 promoter act	ELG1 genotoxic	FLuc counter	ELG1 DNA repair	SMN2 splice enh
COc1ccc(/C=C2\SC(=O)N(CCNC(=O)C3=COCCO3)C2=O)cc1	2%	28%	16µM*	?	?	.
O=C(Nc1ccccn1)c1ccc(S(=O)(=O)N2CCCCCC2)cc1	?	?	9.2µM*	17µM*	?	.
CC(C)c1ccc(NC(=O)C2CCN(c3ncnc4c3nc3n4CCCCC3)CC2)cc1	-7%	-15%	12%	-1%	?	.
C=C(C)Cn1cnc2c(oc3nc4c(cc32)CCCC4)c1=O	2.5µM*	1.6µM*	?	21µM*	?	.
Cc1ccc(C(=O)Nc2ccccc2C(=O)NCC2CCCO2)cc1 (centres undefined)	-14%	9%	-2%	15µM*	?	.
CC[C@H](C)[C@@H](NC(=O)O[C@H]1C(=O)c2ccc(OC)cc2O[C@@H]1c1ccc2c(c1)OCO2)C(=O)OC	.	.	.	.	.	13%
CCc1ccc(/C=C(\C)C(=O)c2c(C)cc(C)[nH]c2=O)cc1	2%	13%	-11%	-4%	?	-85%
N#CC1CC(c2ccccc2)Nc2cc(Cl)ccc2N1 (centres undefined)	15%	26%	15%	11µM*	?	.
COc1ccc(NC(=O)CCC2COc3ccccc3O2)c(OC)c1 (centres undefined)	-2%	3%	2%	2%	-2%	-13%
Cc1nnc(SCC(C)C)[nH]c1=O	7%	-15%	4%	5%	0%	6%
CCN(CC)c1ccc(NC(=O)CN2CCN(S(=O)(=O)c3ccc(C(C)C)cc3)CC2)cc1	.	.	.	-9%	.	.
COc1ccc(/C=C/C(=O)c2ccoc2)cc1	20%	23%	6%	4.3µM*	?	-15%
COc1ccc(OCC(=O)Nn2c(-c3ccc(C)cc3)nc3ccccc3c2=O)cc1	-3%	-4%	0%	2%	-1%	-34%
O=C(NC1CC1)C1=C[C@@H](C2CCCCC2)C[C@@H](OCc2ccc(CO)cc2)O1	-4%	2%	-1%	?	?	.
CCn1c(/C=C/c2ccc(O)cc2)nc2ccccc2c1=O	0%	3%	-11%	-18%	?	.
CC1CCC/C(=C\Nc2ccc(O)cc2)C1=O (centres undefined)	2%	?	18µM*	21µM*	?	-11%
COc1ccc(-c2nn(-c3ccccc3)cc2C(=O)NCC2CCCO2)cc1 (centres undefined)	0%	3%	-6%	?	?	.
CC(C)CN1C(=O)c2ccc(C(=O)Nc3nccs3)cc2C1=O	?	?	?	6.7µM*	?	6%
C=CC[C@@H](CC(=O)N[C@@H](CO)Cc1ccccc1)C(=O)N[C@H](COC(=O)[C@@H](CC=C)CC(=O)OC(C)(C)C)Cc1c[nH]c2ccccc12	.	.	-7%	.	21µM*	.
CCc1c(C)sc2c1CCN(C(=O)Nc1ccccc1Cl)C2c1ccc(OC)cc1 (centres undefined)	.	.	.	-3%	.	.
Cc1ccc(-c2nnc(SCCC(=O)N3CCOCC3)o2)cc1	21%	26%	8%	19µM*	?	14%
COc1ccc(NC(=O)c2cc(NC(=O)C3CCCCC3C(=O)O)ccc2N2CCOCC2)cc1 (centres undefined)	-6%	-4%	2%	1%	17%	.
O=C(Nc1ccc(Cl)c(S(=O)(=O)N2CCCCC2)c1)c1cccnc1	-7%	-1%	-8%	3%	?	.
O=C(c1ccccc1)c1ccc(OCC(O)CNCc2cccc(Cl)c2)cc1 (centres undefined)	-3%	4%	4%	-2%	18%	.
O=S(=O)(c1ccc2c(c1)OCCO2)N1C[C@@H]2C[C@H]1CN2S(=O)(=O)c1c(F)cccc1F	.	.	-3%	.	5%	.
SMILES	NPC1 prom act	Rab9 promoter act	ELG1 genotoxic	FLuc counter	ELG1 DNA repair	SMN2 splice enh
COc1ccc(NC(=O)CSc2nnc(NC(=O)c3ccco3)s2)cc1OC	4%	20%	11%	21µM*	?	.
C/C=C/C(=O)Nc1cccc(C2=NOC3(C2)C[C@@H](C(N)=O)N(C(=O)/C(C)=C/C)C3)c1 (some centres undefined)	-5%	-5%	5%	-3%	?	.
Cc1ccc(Nc2nnc(SCC(=O)Nc3cccnc3Cl)s2)cc1C	-4%	-9%	6%	1.1µM*	-3%	18%
OCCCNC(=S)Nc1ccc2nc(-c3ccccn3)c(-c3ccccn3)nc2c1	-6%	1%	3%	-1%	12%	-1%
CC(C)CC1NC(=O)N(CC(=O)c2ccc3c(c2)OCCO3)C1=O (centres undefined)	2.8µM*	1.1µM*	?	11µM*	?	13µM*
COCCNc1nnc(SCC(=O)Nc2nnc(-c3ccccc3)o2)s1	-1%	-5%	12%	19µM*	20%	.
Cc1nnc2ccc(-c3ccc(NS(=O)(=O)c4ccccc4F)cc3)nn12	-6%	-5%	21µM*	1%	?	.
O=C1c2ccccc2C(=O)C1(CO)c1ccc(OC(F)F)cc1	?	0.45µM*	?	0.95µM*	?	.
CCc1c(C)sc2c1CCN(Cc1cccc(F)c1)C2c1ccccc1 (centres undefined)	.	.	.	-6%	.	.
CNc1ccc(Br)cc(C(=O)/C=C/c2ccc(OC)cc2OC)c1=O	4%	4%	-4%	12µM*	?	-68%
Cc1ccc(S(=O)(=O)N(C)c2ccccc2C(=O)NC2CCCC2)cc1	-2%	2%	0%	-1%	0%	-3%
O=C(Nc1ccc(F)cc1)Nc1ccc(Cl)cn1	26%	?	?	-4%[2.3 µM]	?	?
COc1ccc(/C=C/C(=O)NNC(=O)c2ccncc2)c(OC)c1	0%	-1%	-1%	13µM*	?	.
CCOC(=O)N1N=C(c2ccccc2)CC1(O)C(C)(F)F (centres undefined)	-4%	-5%	0%	6%	6%	8%
COc1ccc2cc3cc(C(=O)N4CCCC(C)C4)oc3nc2c1 (centres undefined)	2.5µM*	2µM*	?	5.4µM*	?	.
Cn1c2ccccc2c2cc(/C=N/NC(=O)c3ccccc3F)ccc21	-10%	13%	-11%	7.6µM*	23µM*	.
Oc1ccc(N=Nc2ccc3c(c2)OCCO3)c2cccnc12	-28%	-35%	7%	6µM*	?	-55%
CC(C)C(=O)Nc1cccc(-c2csc(-c3ccccc3)n2)c1	-2%	-1%	-1%	17µM*	10%	?
Oc1c(N=NC(=S)Nc2ccccc2F)c2ccccc2n1Cc1ccccc1	-6%	-8%	-13%	-1%	8.2µM*	-37%
COc1ccc(C2=NS(=O)(=O)N(C)C(C(=O)Nc3ccc(C)cc3)=C2)cc1	0%	1%	-1%	-16%	-2%	.
COc1ccccc1NC(=O)CC1S/C(=N/N=C2\CCCc3ccccc32)NC1=O (centres undefined)	-6%	0%	-1%	?	?	-16%
COc1ccccc1NC(=O)COC(=O)c1ccc([N+](=O)[O-])s1	-3%	-2%	0%	-13%	6%	8%
COc1ccc(NC2CCCN(C(=O)CN3CCOC3=O)C2)cc1 (centres undefined)	?	?	?	11µM*	?	.
COc1ccc(N(CC(=O)Nc2cc(OC)c(OC)cc2C(=O)O)S(=O)(=O)c2c(C)noc2C)cc1	15%	9%	0%	2%	-8%	.
CCOC(=O)c1c(NC(=O)/C=C/c2ccc(C)cc2)sc(C(C)=O)c1C	.	.	.	0%	.	-8%
